We go through 93 compounds from PubChem BioAssay AID1850 (Southern Research Specialized Biocontainment Screening …, 2009).

Hit rate of the full screen: of about 310,000 compounds, about 1,000 (0.32%) were called active. Only a sample is shown. Potency and affinity values are given separately. Values without a mark were called inactive. No rule for the calls is given here.

The nature of this test: PhoP regulon inhibitors, Salmonella typhi PhoP promoter GFP reporter, confirmatory (AID 1850).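 Also: 0% = induced wells with vehicle and 100% = uninduced wells.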 Conditions: fluorescence, 4 h, at 50 µM, stronger effect = higher value.
Consider `CCCCOc1ccc(NC(=O)C(=O)NCCCn2ccnc2)cc1`, for which the inhibition is -4.73%. On to `CC[C@H](C)[C@@H]1NC(=O)c2cc([N+](=O)[O-])cc(F)c2NCCCC[C@@H](C(N)=O)NC(=O)[C@H](CCCCN)NC1=O`, for which the inhibition is 1.42%. Then `CCOc1ccc(CNc2nnnn2C)cc1OC`, with -3.66%. Then `COc1ccc(NS(=O)(=O)c2cccc(NC(=O)NCCCl)c2)cc1`, with -19.5%. Then `CC(=O)Nc1ccc(/C=N/N2C(=O)NC(C)(c3ccc(OC(F)F)cc3)C2=O)cc1` (stereo not drawn), with -10%. As for `Cc1ccc(NC(=O)CSCC(=O)Nc2ncc3c(n2)CC(c2ccco2)CC3=O)cc1` (stereo not drawn), the inhibition was 2.49%.

In the case of `CCOc1cc(/C=C2\CCCC(C(=O)C(F)(F)F)=C2O)ccc1O`, the inhibition is -4.72%. Then `CN(CC(=O)Nc1cccc(F)c1)C(=O)c1ccncc1`, with -3.54%; and `CCOC(=O)N1CCN(C2CCCN(C(=O)c3ccccc3SC)C2)CC1` (stereo not drawn), with 4.8%; and `O=C(COc1ccccc1C(=O)c1cnn(-c2ccccc2)c1)Nc1ccccc1`, with -4.89%. The figure for `COc1cc(OC)cc(C(=O)NNC(=O)c2ccc(S(=O)(=O)N(C)c3ccccc3OC)cc2)c1` is 15.6%.

`COc1ccc(Nc2cc(C)nc3ccccc23)cc1`: the inhibition was 13.4%. The figure for `COc1cccc2c(N/N=C/c3ccc(O)c(O)c3)cc(C)nc12` is -4.34%. The figure for `Cc1cc(N/N=C/c2ccccc2O)c2ccccc2n1` is -0.61%; for `Cc1cccc(Nc2cc(C)nc3ccccc23)c1` it is 5.71%; for `Cc1cc(N/N=C/c2ccc(N(C)C)cc2)c2ccccc2n1` it is 0.75%. On to `Cc1cc(N/N=C/c2ccc(O)cc2O)c2ccccc2n1`, for which the inhibition was -3.45%. Then `Cc1cccc(N2C(=O)C(Oc3ccc(Cl)cc3Cl)C2C(=O)O)c1C` (stereo not drawn), with -8.69%; and `Cc1nnc(Cn2cnc3c2c(=O)n(C)c(=O)n3C)o1`, with 6.26%; and `O=C(COc1ccc(/C=N/NC(=O)c2ccncc2)cc1)Nc1ccccc1`, with -0.13%.

As for `CCOC(=O)c1c(-c2ccccc2)oc2ccc(OCC)cc12`, the inhibition was -1.51%. The figure for `CCOC(=O)c1c(-c2ccccc2)oc2ccc(OCC(O)CN(C)C)cc12` (stereo not drawn) is -1.17%; for `Cc1ccc(-n2ncc3c(SCc4ccccn4)ncnc32)c(C)c1` it is -1.44%. Then `c1ccc(Cn2ccc(-c3cnc(-c4ccccc4)s3)n2)cc1`, with 9.82%. Then `Nc1[nH]ncc1-c1ccc(F)cc1`, with -6.64%; and `Nc1[nH]ncc1-c1ccc(Cl)cc1`, with 9.56%; and `CCc1nnc(NC(=O)Nc2ccccc2OC)s1`, with 1.12%.

In the case of `CCc1ccc(N2CC(C(=O)N/N=C/c3ccccc3)CC2=O)cc1` (stereo not drawn), the inhibition is -5.31%.

In the case of `CCc1ccc(N2CC(C(=O)N/N=C/c3cccc([N+](=O)[O-])c3)CC2=O)cc1` (stereo not drawn), the inhibition was -13.7%. As to `COc1ccc(N2CC(C(=O)Nc3ccc([N+](=O)[O-])cc3Br)CC2=O)cc1` (stereo not drawn), the inhibition was 6.01%. Then `COc1ccc(N2CC(C(=O)N/N=C/c3ccc([N+](=O)[O-])cc3)CC2=O)cc1` (stereo not drawn), with 0.01%. The figure for `COc1ccccc1/C=N/NC(=O)c1cccc(NC(=O)c2ccccc2C)c1` is 8.56%; for `CC(C)(C)N/N=C/c1cc(Cl)cc([N+](=O)[O-])c1O` it is -7.27%; for `O=C(N/N=C/c1cc(Cl)cc([N+](=O)[O-])c1O)NC12CC3CC(CC(C3)C1)C2` it is 7.74%.

With `Cc1cc(C(=O)N/N=C/c2cc(Cl)cc([N+](=O)[O-])c2O)c2ccccc2n1`, the inhibition is 15.1%. Then `CCCCNC(=O)CCn1c(=O)c2ccccc2n(Cc2ccc(Cl)cc2)c1=O`, with 5.58%.

In the case of `CCOC(=O)C(C)Oc1cccc2c(=O)n(CC(=O)N3CCCc4ccccc43)ccc12` (stereo not drawn), the inhibition is 2.67%. Then `COc1ccc(Cn2c(=O)oc3ccc(C)cc32)cc1`, with 10.7%.

Turning to `O=C(CSc1ccccc1)Nc1ccc(N2CCOCC2)c(F)c1`, the inhibition is -2.5%. Then `Cc1ccc(CC2C(=O)N(C)C(=O)N(C)C2=O)s1`, with 5.58%; and `CCOc1ccc(N(CC(=O)Nc2ccc(OC)cc2)S(=O)(=O)c2c(C)[nH]c(=O)[nH]c2=O)cc1`, with -6.24%; and `NCCc1nnc(SCC(N)=O)o1`, with -11.5%. The figure for `O=[N+]([O-])c1cc(Cl)cc(/C=N/NC(=S)Nc2cc(S(=O)(=O)N3CCOCC3)ccc2Cl)c1O` is -3.6%.

`O=S(=O)(c1ccc(NC(=S)N/N=C/c2ccc(O)c(O)c2)cc1)N1CCOCC1`: the inhibition was 9.73%.

Take `O=C(N/N=C/c1cc([N+](=O)[O-])ccc1O)C1C2CCCCC21` (stereo not drawn): the inhibition was -4.14%. Then `O=C(N/N=C/c1ccc([N+](=O)[O-])cc1)c1cccc2cc[nH]c12`, with 20.2%; and `O=C(N/N=C/c1cccc([N+](=O)[O-])c1)c1cccc2cc[nH]c12`, with -2.43%. The figure for `Cc1ccc(NC(=O)CCC(=O)N/N=C/c2cc([N+](=O)[O-])ccc2O)cc1` is -3.42%; for `O=C(N/N=C/c1cc([N+](=O)[O-])ccc1O)C1CCCCC1` it is -0.28%. Then `Cc1ccccc1NC(=O)CCC(=O)N/N=C/c1cc([N+](=O)[O-])ccc1O`, with -5.84%.

As to `CCOCCCN(C(=O)Cn1nnc(-c2ccc(C)o2)n1)C(C(=O)NCC1CCCO1)c1ccc(F)cc1` (stereo not drawn), the inhibition was 5.95%. The figure for `CN(C)/C=C1\C(=O)Oc2ccccc2C1=O` is 20.1%. Regarding `Cn1c(SCc2cccc(F)c2)nnc1-c1cnccn1`, the inhibition is -1.53%.

Regarding `O=C(NCc1cc(C(F)(F)F)cc(C(F)(F)F)c1)C1CC(c2ccccc2F)=NO1` (stereo not drawn), the inhibition is -1.16%. Then `CN1CCN(C(=O)c2cc3cc(Cl)ccc3[nH]2)CC1`, with -3.23%; and `CN1CCN(C(=O)c2cc3cc(F)ccc3[nH]2)CC1`, with 10.7%. Turning to `CCOC(=O)N1CCN(C(=O)c2cc3cc(F)ccc3[nH]2)CC1`, the inhibition is 7.38%. With `CCOC(=O)N1CCN(C(=O)c2cc3cc(Cl)ccc3[nH]2)CC1`, the inhibition was -18%. As for `COC(=O)c1c(O)cc(C(C)(C)C)n(-c2ccc(F)cc2)c1=O`, the inhibition was -3.64%. Then `Cc1ccc(Cn2c(=N)c(C(=O)NC3CCCC3)cc3c(=O)n4ccccc4nc32)cc1`, with -16.4%; and `O=C(CCN1CCOCC1)c1ccc(Br)cc1`, with 24.1%.

For the compound `O=C(CCC(=O)N1CCN(c2ccccc2F)CC1)c1ccc(F)cc1`, the inhibition was 4.65%. As for `COc1ccc(C(=O)CCN2CCN(c3ccccc3F)CC2)cc1`, the inhibition is 8.74%. The figure for `O=C(CCN1CCN(c2ccccc2)CC1)Nc1ccc(Cl)cc1` is 11.6%.

On to `COc1ccc(C(=O)CCN2CCN(c3ccc(OC)cc3)CC2)cc1`, for which the inhibition is 11.8%. Then `O=C(CCN1CCN(c2ccc([N+](=O)[O-])cc2)CC1)c1ccc(Cl)cc1`, with -10.4%. Then `O=C(c1ccc(Br)cc1)N1CCN(Cc2ccccc2)CC1`, with -4.12%; and `O=C(NCCN1CCN(C(=O)c2ccc(Br)cc2)CC1)c1ccc(Br)cc1`, with -4.36%. The figure for `C#Cc1ccc([C@@H]2C=C(C(=O)NCc3ccccc3)O[C@H](OCCCCO)C2)cc1` is -19.4%; for `CCCCn1c(N)c(N(CCC(C)C)C(=O)c2sc3nc4n(c(=O)c3c2C)CCC4)c(=O)[nH]c1=O` it is -5.32%; for `O=C(Nc1ccnn1C1CCN(CCCc2ccccc2)CC1)c1ccccc1` it is -0.47%.

Turning to `O=C(CCN1C(=O)/C(=C/c2cccs2)SC1=S)Nc1ccc(C(=O)O)cc1`, the inhibition is 1.33%.

`Cc1cc(O)cc(O)c1C(=O)Cc1cscn1`: the inhibition was 5.71%.

In the case of `CCOC(=O)Nc1nc(C)c(C(=O)c2ccc(Cl)cc2)s1`, the inhibition is -3.7%. `O=C1c2ccccc2C(=O)N1CCc1ccccc1`: the inhibition was 2.79%.

Take `CN1CCN(c2nc(C#N)cc(-c3ccccc3)n2)CC1`: the inhibition was 6.67%. The figure for `CO[C@@]1(NC(=O)CSCC#N)C(=O)N2C(C(=O)O)=C(CSc3nnnn3C)CS[C@@H]21` is -5.33%; for `Cn1nnnc1SCC1=C(C(=O)O)N2C(=O)C(NC(=O)C3CC3c3ccccc3)C2SC1` (stereo not drawn) it is -4.57%. Then `CCc1nccn1CCC(=O)N1CCCC(Nc2ccc(F)cc2)C1` (stereo not drawn), with -1.62%; and `O=C1Nc2c(c(=O)[nH]c(=O)n2Cc2ccccc2)C1(NS(=O)(=O)c1ccccc1)C(F)(F)F` (stereo not drawn), with -5.69%; and `NC1=NC[C@H](Cc2ccc(O)cc2)N1CC1CCCCC1`, with 5.76%. Then `CN(C)C1=NC[C@H](Cc2ccccc2)N1CCCC1CCCCC1`, with 4.81%. For `CCCCN1C(N)=NC[C@@H]1c1ccccc1`, the inhibition was -18.5%. The figure for `NCCCC[C@H]1CN=C(N)N1CCCCC1CCCCC1` is 7.18%; for `CCCCN1C(N)=NC[C@H]1Cc1ccc(O)cc1` it is 1.82%; for `NC1=NC[C@H](c2ccccc2)N1CC1CCCCC1` it is -20.2%. Then `CCCCN1C(N)=NC[C@@H]1Cc1ccc(O)cc1`, with -19.3%. As to `NC1=NC[C@H](Cc2ccccc2)N1CC1CCCCC1`, the inhibition was 2.62%. Regarding `O=[N+]([O-])c1cccc(-c2nc(-c3ccccn3)no2)c1`, the inhibition is 1.8%. `Cc1ccc(S(=O)(=O)c2c[nH]c3cc4c(cc3c2=O)OCO4)cc1`: the inhibition was 7.08%.

`CCCCCOc1ccc(C(=O)NCC2(c3ccccc3)CCOCC2)cc1`: the inhibition was 4.92%.

With `CCCC(=O)N1CCN(c2ccc(NC(=O)c3cccs3)cc2)CC1`, the inhibition is -2.61%.

With `O=S(CCc1ccncc1)Cc1ccccc1` (stereo not drawn), the inhibition was 4.99%.
